High-throughput results (PubChem)
Hits are enriched below; roughly 2.6% of the tested compounds scored in any of these assays.
EWS-Fli inh – blocks EWS/Fli oncoprotein-driven transcription; A673 NR0B1-luciferase reporter, viability-normalised; inhibition, % at 12.6 µM; 350,000 compounds, 0.67% hits;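 active = mean inhibition of at least 50% after viability correction, with every replicate also passing that limit; inconclusive = mean reaches 50% but only one of two replicates passes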;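 note: firefly luciferase signal divided by Alamar Blue viability fluorescence both relative to DMSO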
LGR2 antag – Drosophila LGR2 receptor signaling inhibition; HEK293 LGR2, CRE-luciferase, bursicon-stimulated, 4 h; inhibition, % at 9.99 µM; 380,000 compounds, 0.35% hits; AID 720647;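 active = drop in luminescence signal, shown as inhibition above about 50% in the replicate tests, limit read from the data, passing the limit was not always enough; inconclusive = probably only some replicates passing the limit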;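 note: agonist challenge used bursicon conditioned medium at about half maximal strength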
KKLEB tox – reduces viability of KKLEB cystic fibrosis airway cells | activity change (cytotoxicity), % at 5 µM | KKLEB CF airway cells viability, ATPlite luminescence, overnight; stronger effect = lower value; cells stimulated with P. aeruginosa culture filtrate | 360,000 compounds, 0.36% hits;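 active = corrected activity change at or below -50% at 5 µM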
CF NFkB inh – inhibitors of cystic fibrosis induced NF-kB; KKLEB NF-kB-GFP reporter, PAF-induced, GFP fluorescence overnight; inhibition, % at 5 µM; 360,000 compounds, 0.86% hits;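 active = at least 50% inhibition at 5 µM, scaled per plate between neutral and stimulator controls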;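 note: PAF is a Pseudomonas aeruginosa culture filtrate used as stimulus; plate controls were PAF-stimulated DMSO wells for no effect and unstimulated DMSO wells for full effect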
TWEAK Fn14 block – TWEAK-Fn14 signaling inhibition. TWEAK-stimulated Fn14 reporter cells, luciferase luminescence, 8 h. inhibition, % at 10 µM. 360,000 compounds, 2% hits; in the data active = inhibition above about 50%
TROY NFkB inh – inhibitors of TROY-dependent NF-kB signaling | AID 1347056 | 360,000 compounds, 0.98% hits | Q293 LMP1-TROYcd NF-kB luciferase reporter, 4 h | inhibition, % at 10 µM;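 active = compounds whose plate-normalised and pattern-corrected inhibition of the luciferase reporter signal at the single screening dose is 50% or more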
The depositor's hits bear a star; u = inconclusive; x = no result given.

SMILES	EWS-Fli inh	LGR2 antag	KKLEB tox	CF NFkB inh	TWEAK Fn14 block	TROY NFkB inh
CC(=O)OCC(O)C1(O)CCC2C3CCC4=CC(=O)CCC4(C)C3C(O)CC21C (stereo not given)	4	x	-3	42	-19	-3
C[C@@H]1CN([C@H](C)CO)C(=O)c2cccc(NS(C)(=O)=O)c2O[C@@H]1CN(C)C(=O)Nc1ccc(C(F)(F)F)cc1	7	10	x	x	x	x
CCNC(=O)C[C@@H]1CC[C@H]2[C@@H](COC[C@@H](O)CN2C(=O)c2cccnc2)O1	-2	12	x	x	x	x
CS(=O)(=O)c1ccc(C(=O)OCC(=O)NC(=O)C2COc3ccccc3O2)cc1[N+](=O)[O-] (stereo not given)	5	12	24	8	55*	8
CC12C=CC(=O)C=C1CCC1C2CCC2(C)C(C(=O)CO)CCC12 (stereo not given)	12	3	-12	11	-1	1
Cc1noc(C)c1NC(=O)N(C)C[C@@H]1Oc2c(NC(=O)Nc3ccc(C(F)(F)F)cc3)cccc2C(=O)N([C@H](C)CO)C[C@H]1C	-1	x	x	x	x	x
CCn1nc(C)cc1-c1nnc(Sc2ncc([N+](=O)[O-])s2)n1C	69*	-2	-82*	95*	17	-6
COc1cc(CN2CC3(CCN(C(=O)Nc4cccc(F)c4)CC3)c3c(n(C)c4cc(OC)ccc34)[C@@H]2CO)cc(OC)c1	-6	2	x	x	x	x
COc1ccccc1C1CC(=O)Nc2cc(C)c(C)cc21 (stereo not given)	54*	3	-12	7	0	-28
Cc1occc1C(=O)NC(C)CCc1ccccc1 (stereo not given)	x	x	6	-3	52*	x
C[C@@H]1CN([C@H](C)CO)C(=O)c2cc(NC(=O)c3ccccc3)ccc2O[C@@H](C)CCCCO[C@H]1CN(C)C(=O)NC1CCCCC1	12	11	x	x	x	x
O=C(Nc1ccc2c(c1)CCC2)c1cc(S(=O)(=O)Nc2ccc(F)cc2)c(Cl)cc1Cl	-4	x	10	-7	52*	37
Cc1cc(C(=O)CSc2nnc(N)s2)c(C)n1Cc1cccs1	x	75*	-20	21	29	-49
O=C(/C=C/c1ccccc1Cl)c1cccnc1	x	x	7	-2	6	23
Cc1ccc(OCC(=O)c2cc(C)n(-c3ccccc3)c2C)c([N+](=O)[O-])n1	x	-27	3	22	85*	59*
CCCCCCCSc1nnc(-c2ccccc2N)c(=O)[nH]1	56*	1	2	4	34	13
COc1ccc(-c2[nH]ncc2-c2ccc(Cl)cc2)c(O)c1	x	x	-10	21	14	14
CN=c1scc(C)n1/N=C/c1cc(Br)c(O)c(Br)c1	7	2	-10	16	-23	5
C[C@H](CO)N1C[C@H](C)[C@H](CN(C)C(=O)CCC(F)(F)F)OCCCC[C@H](C)Oc2ccc(NC(=O)C3CCCCC3)cc2C1=O	-1	-4	x	x	x	x
O=C1C(SCCO)=C(SCCO)C(=O)c2ccccc21	64*	19	-6	72*	76*	32
O=C(C[C@@H]1CC[C@H]2[C@@H](COC[C@H](O)CN2C(=O)Nc2cc(Cl)cc(Cl)c2)O1)N1CCCCC1	4	5	x	x	x	x
CN(C)S(=O)(=O)c1ccc(Nc2nc(C3CC3)nc3c2nnn3Cc2ccccc2Cl)cc1	x	18	-10	27	87*	49
Cc1ccc(-c2csc3ncnc(SCC(=O)O)c23)cc1	-3	10	-8	10	9	7
O=C(C[C@H]1CC[C@@H]2[C@H](COC[C@@H](O)CN2Cc2cccc(C(F)(F)F)c2)O1)NCCc1ccncc1	5	7	x	x	x	x
Cc1ccc2nc(-c3ccc(S(=O)(=O)N4CCCCC4)cc3)cn2c1	-50	-40	-6	8	30	52*
SMILES	EWS-Fli inh	LGR2 antag	KKLEB tox	CF NFkB inh	TWEAK Fn14 block	TROY NFkB inh
CC1(C)CC[C@]2(C(=O)n3ccnc3)CC[C@]3(C)[C@H](C(=O)C=C4[C@@]5(C)C=C(C#N)C(=O)C(C)(C)[C@@H]5CC[C@]43C)[C@@H]2C1	76*	9	-70*	85*	106*	75*
O=C(NCC1CCCN(Cc2ccc3nonc3c2)C1)c1ccc(F)cc1 (stereo not given)	3	-6	-7	-6	7	71*
CC(C)NC(=O)Nc1ccc2c(c1)C(=O)N([C@H](C)CO)C[C@@H](C)[C@H](CN(C)C(=O)Nc1ccc(C(F)(F)F)cc1)O2	-1	9	x	x	x	x
CCN(CC)C(=O)C1CCCN(c2ncnc3c2cnn3-c2cccc(C)c2)C1 (stereo not given)	x	x	-1	4	50*	37
COCC(=O)Nc1ccc2c(c1)C(=O)N(C)C[C@H](OC)[C@H](C)CN(C(=O)C1CCCC1)[C@@H](C)CO2	-1	4	x	x	x	x
COc1ccc2c3c([nH]c2c1)[C@H](CO)N(C(C)=O)CC31CCN(C(=O)Nc2ccccc2F)CC1	19	3	x	x	x	x
CC(=O)Nc1cccc(-c2ccnc3c2CC(C(=O)NCCN(C)C)O3)c1 (stereo not given)	-2	2	7	-1	-10	-3
O=C(CCCC(=O)c1ccc(O)cc1)c1ccc(O)cc1	-56	0	2	22	27	-41
O=C1N[C@@H](Cc2c[nH]c3ccccc23)COC(=O)[C@@H](Cc2ccc(F)cc2)CC/C=C/C[C@@H]1CC(=O)N(CCO)Cc1ccccc1	10	16	22	7	55*	30
COc1ccc(CCNc2ncnc3c2oc2ccccc23)cc1OC	7	19	0	8	91*	57*
O=C(N/N=C/c1ccncc1)c1ccccn1	-33	-12	8	15	-13	-15
CCC1CCCCN1C(=O)CCCOc1ccccc1 (stereo not given)	x	x	-6	8	50*	50*
COc1ccc(OCCC(=O)OCC(=O)Nc2cccc(Br)c2)cc1	x	-6	1	-5	101*	50
Cn1c(SCc2ccccc2)nccc1=O	0	-11	22	-25	9	-16
Cc1cc(/C=C(\C#N)C(=O)N2CCOCC2)c(C)n1C1CCCC1	8	52*	-6	-6	74*	74*
C=CCN=C1NN=C(c2ccc3c(c2)OCCO3)CS1	58*	u	-10	6	67*	69*
CC(C)COC(=O)c1ccc2c(c1O)C(=O)c1ccccc1C2=O	x	x	-6	-2	71*	29
COCc1nnc(NC(=O)COc2ccc3c(c2)OCO3)s1	-2	3	-6	14	25	-53
O=Cc1s/c(=N\S(=O)(=O)c2ccccc2)n(CCCCl)c1Cl	55*	72*	-69*	89*	96*	35
